# System: HL-1
# Assay: protection of cardiomyocytes from stress damage, SAR follow-up, cell-based, panel, H9c2 and HL-1, ATP luminescence, set 2 (AID 651871);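 also: cells exposed to stressor for 2 h before ATP readout; reference of the scale not given here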
# Details: H9c2/HL-1 cardiomyocytes, 2-deoxyglucose stress, with 2-deoxyglucose, run 4, at 19.8 µM (top of the series)
compound,measurement,value
COc1ccc2c(c1OC)C(=O)N1c3ccccc3C(=O)N(Cc3cccc(Cl)c3Cl)C21 (stereo unspecified),activity (protection/inhibition),48.1%
